# Records with an inconclusive call do not appear. Some structures have more than one record in an assay (separate samples or runs), and their calls can disagree. Active and inactive are the calls of the source. The call rests on the fitted dose curve; in most records, active means well fitted cell-killing curve with a large enough effect in the repeat runs; inconclusive means weak or mixed curves, or effect the other way; inactive means no such curve, though single readings can be large or run the other way.
# Assay: qHTS assay for identifying genotoxic compounds that show differential cytotoxicity against isogenic chicken DT40 cell lines with known DNA damage response pathways - wild type cell line (AID 743012); further: nearly all actives have a fitted effect of over 60% in size
# Settings: DT40 wild type chicken cells viability, CellTiter-Glo, 40 h; series mostly up to 68.4 µM; activity change, negative = cytotoxicity: at the top concentration
# Description: U.S. Tox21 Program National Center for Advancing Translational Sciences [NCATS] NIH Chemical Genomics Center [NCGC] U.S. Environmental Protection Agency [EPA] National Institutes of Environmental Health Sciences [NIEHS] National Toxicology Program [NTP] U.S. Food and Drug Administration [FDA] Tox21 Assay Overview: DNA repair pathways play a critical role in cellular homeostasis by repairing DNA damage induced by endogenous processes and xenobiotics. Isogenic chicken DT40 cell lines deficient in different DNA repair pathways can be used to identify genotoxic compounds and aid in characterizing the nature of the DNA damage induced. Two DNA repair-deficient cell lines with disrupted genes, Rad54/Ku70 or Rev3, were used to screen the Tox21 10K compound library. Possible genotoxicity was based on the presence of a significant increase in cytotoxicity in one or more of the DNA repair-deficient cell lines compared to that observed in the parental DNA repair-proficient cell line. CellTiter Glo viability assay (Promega, Madison, WI) was used to measure cell viability in these cells after compound treatment. This assay includes the data from the wild type cell line.
# Tox21 Assay Protocol Summary: 300 DT40 wild type cells in 5 uL/well were dispensed into white, solid-bottom 1536-well plates using a Multidrop Combi (ThermoFisher Scientific, Waltham, MA) dispenser. After the assay plates were incubated at 37 C/5% CO2 for approximately 0.5 hour, 23 nL of compounds dissolved in DMSO, positive controls or DMSO only was transferred into the assay plate by a pintool work station (Kalypsys, San Diego, CA). The assay plates were incubated at 37 C/5% CO2 for 40 hours. After 5 uL per well of CellTiter-Glo reagent was added into each well of the assay plates, the plates were incubated for 30 min at room temperature and the luminescence intensity of the plates was measured using a ViewLux (PerkinElmer, Shelton, CT) plate reader.
# On the % scale 0 is the no-effect control and ±100 the full control effect; potency means the concentration at half of the fitted maximal effect.
SMILES,Potency,"activity change, negative = cytotoxicity"
CCN(CC)c1ccc(C(=C2C=CC(=[N+](CC)CC)C=C2)c2ccccc2)cc1,0.0944 µM (active),–
CC(=O)N[C@@H](C=O)[C@@H](O)[C@H](O)[C@H](O)CO,–,15% (inactive)
O=C(O)c1cccc(/C=C2/C[C@@H]3[C@@H](/C=C/[C@@H](O)C4CCCCC4)[C@H](O)C[C@@H]3O2)c1,–,14.3% (inactive)
CN(C)CCCN1c2ccccc2C(C)(C)c2ccccc21,18.8 µM (active),–
CCN(CC)CCOC(=O)c1ccc(N)cc1Cl,–,-15.6% (inactive)
C[C@]12C=CC(=O)C=C1CC[C@@H]1[C@@H]2[C@@H](O)C[C@@]2(C)[C@H]1CC[C@]2(O)C(=O)COC(=O)CCC(=O)O,–,1.4% (inactive)
CC1(C)S[C@@H]2[C@H](NC(=O)C(N)c3ccccc3)C(=O)N2[C@H]1C(=O)OC1OC(=O)c2ccccc21 (stereo not given in full),–,-16.6% [at 31.4 µM] (inactive)
CC1(C)C2CC[C@]3(C)[C@H](C(=O)C=C4[C@@H]5C[C@@](C)(C(=O)O)CC[C@]5(C)CC[C@]43C)[C@@]2(C)CC[C@@H]1O[C@H]1O[C@H](C(=O)O)[C@@H](O)[C@H](O)[C@H]1O[C@@H]1O[C@H](C(=O)O)[C@@H](O)[C@H](O)[C@H]1O (stereo not given in full),–,5.54% (inactive)
CC1(O)CCC(C(C)(C)O)CC1 (stereo not given),–,4.87% (inactive)
N=C(N)c1ccc(OCCCOc2ccc(C(=N)N)cc2Br)c(Br)c1,5.96 µM (active),–
CN1CCC(OC(=O)C(Oc2ccc(Cl)cc2)Oc2ccc(Cl)cc2)CC1,–,-18.2% (inactive)
O=C(O)c1ccc(OCCn2ccnc2)cc1,–,13.5% (inactive)
CC[C@H]1NC(=O)[C@@H](NC(=O)c2ncccc2O)[C@@H](C)OC(=O)[C@H](c2ccccc2)NC(=O)[C@@H]2CC(=O)CCN2C(=O)[C@H](Cc2ccccc2)N(C)C(=O)[C@@H]2CCCN2C1=O,–,19.9% (inactive)
Cc1cc(C)c(NC(=O)C[C@H](CC(=O)O)c2cccc3ccccc23)c(C(=O)N2CCC3(CCCC3)CC2)c1,–,6.62% (inactive)
O=[N+]([O-])c1c(Cl)cccc1-c1c[nH]cc1Cl,18.8 µM (active),–
CC[C@@H]1/C=C(\C)C[C@H](C)C[C@H](OC)[C@H]2O[C@@](O)(C(=O)C(=O)N3CCCC[C@H]3C(=O)O[C@H](/C(C)=C/[C@@H]3CC[C@@H](Cl)[C@H](OC)C3)[C@H](C)[C@@H](O)CC1=O)[C@H](C)C[C@@H]2OC,–,-9.2% (inactive)
CC(C)(C)CC(C)(C)c1cc(Cc2cc(C(C)(C)CC(C)(C)C)cc(-n3nc4ccccc4n3)c2O)c(O)c(-n2nc3ccccc3n2)c1,–,3.17% (inactive)
CCCC1C(=O)N2C(N(C)C)=Nc3ccc(C)cc3N2C1=O (stereo not given),–,5.92% [at 31.4 µM] (inactive)
O=C(OC[C@H]1O[C@](O)(COC(=O)c2cccnc2)[C@@H](OC(=O)c2cccnc2)[C@@H]1OC(=O)c1cccnc1)c1cccnc1,–,-2.32% (inactive)
NC(Cc1ccccc1)C(=O)O (stereo not given),–,-0.666% (inactive)

SMILES,Potency,"activity change, negative = cytotoxicity"
OC[C@H]1O[C@@H](n2cnc3c2NC=NC[C@H]3O)C[C@@H]1O,–,-5.5% (inactive)
C[C@H]1C[C@H]2[C@@H]3CCC4=CC(=O)C=C[C@]4(C)[C@@]3(F)[C@@H](O)C[C@]2(C)[C@@]1(O)C(=O)CCl,18.8 µM (active),–
CC1(C)S[C@@H]2[C@H](NC(=O)Cc3ccccc3)C(=O)N2[C@H]1C(=O)O,–,3.17% (inactive)
C=C[C@]1(C)C[C@@H](OC(=O)CSC(C)(C)CNC(=O)[C@H](N)C(C)C)[C@]2(C)[C@H](C)CC[C@]3(CCC(=O)[C@H]32)[C@@H](C)[C@@H]1O,0.188 µM (active),–
CCCCCCCCCCCCOCCCN,–,-1.65% (inactive)
CC(=O)O[C@H]1C[C@@H]2CC[C@@H]3[C@H](CC[C@@]4(C)[C@H]3C[C@H](N3CC[N+](C)(C)CC3)[C@@H]4OC(C)=O)[C@@]2(C)C[C@@H]1N1CC[N+](C)(C)CC1,–,1.45% (inactive)
O=c1[nH]cnc2[nH]cc(CN3CCCCC3)c12,–,8.14% (inactive)
CCOC(=O)[C@H](CCc1ccccc1)N[C@H]1CCCN2CCC[C@@H](C(=O)O)N2C1=O,–,4.59% (inactive)
CC1=C(/C=C/C(C)=C/C=C/C(C)=C/C=C/C=C(C)/C=C/C=C(C)/C=C/C2=C(C)C[C@@H](O)CC2(C)C)C(C)(C)C[C@H](O)C1,7.5 µM (active),–
O=C(O)CO.[NH2-].[NH2-].[Pt+2],–,17.3% (inactive)
CN[C@@H]1[C@@H](O)[C@@H](O[C@@H]2[C@@H](O)[C@H](O[C@H]3O[C@H](CN)[C@@H](O)[C@H](O)[C@H]3O)[C@@H](N)C[C@H]2NC(=O)C(O)CN)OC[C@]1(C)O (stereo not given in full),–,0.11% (inactive)
CC(=O)N(CC(C)C(=O)O)c1c(I)cc(I)c(N)c1I (stereo not given),–,14.3% [at 31.4 µM] (inactive)
CCCCC(O)c1ccccc1 (stereo not given),–,3.19% (inactive)
O.O=C([O-])CC([S-])C(=O)[O-].[Au+].[Na+].[Na+] (stereo not given),–,6.86% (inactive)
Cc1ccc(/C(=C\CN2CCCC2)c2cccc(/C=C/C(=O)O)n2)cc1,–,-0.207% (inactive)
CCCCCCCCCCCCCCCCCCCCCC(=O)Nc1ccn([C@@H]2O[C@H](CO)[C@@H](O)[C@@H]2O)c(=O)n1,18.8 µM (active),–
CO/N=C(\C(=O)N[C@@H]1C(=O)N2C(C(=O)O)=C(CSc3nnnn3C)CS[C@H]12)c1csc(N)n1,–,16.8% (inactive)
CCCCCCCCCCCC(=O)OC[C@@H](O)C1OC[C@H](O)[C@H]1O (stereo not given in full),–,-9.57% (inactive)
COCC1=C(C(=O)OC(C)OC(=O)OC(C)C)N2C(=O)[C@@H](NC(=O)/C(=N\OC)c3csc(N)n3)[C@H]2SC1 (stereo not given in full),1.68 µM (active) and inactive,–
Nc1nc2[nH]cc(CCc3ccc(C(=O)N[C@@H](CCC(=O)O)C(=O)O)cc3)c2c(=O)[nH]1,0.0266 µM (active),–

# Source: PubChem BioAssay (Tox21)
